Integrin act MD: activators of alpha7 integrin expression for muscular dystrophy; AID 624291; Potency, µM (series often up to 38.3 µM), inactives show at the highest dose activation, usual class: activators; 350,000 compounds, 0.064% hits; alpha7betagal myoblasts, beta-gal FDG fluorescence, 48 h;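 note: potency is the fitted concentration of half-maximal effect; 100% = response of the positive control SU9516; nearly all actives have a fitted effect of over 60% in size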
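Alpha7betagal+/- myoblasts (passage 13) were plated 16-24 hr, then exposed to compounds (1:260 dilution of DMSO stock) for 48 hours at 37C. After MPER lysis, β-galactosidase reporter activity was read as FDG fluorescence (ex 480/em 540) after 30 minutes.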
D3 antag: D3 dopamine receptor (human) antagonism | max response, negative = inhibition, % | D3R cells, DiscoveRx beta-arrestin luminescence, antagonist mode; active compounds read low | 360,000 compounds, 2.5% hits | AID 652054; in the data active = max response below about -50%; inconclusive = no clear call, values can overlap the other calls; note: % is set by controls: 0 for no effect and ±100 for the full control effect
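Cells plated overnight at 1500 cells/well, then exposed to library compounds with dopamine controls for 90 minutes at 37 degrees C. DiscoveRx reagent added for 30–60 minutes at room temperature; luminescence read, quantitative HTS format.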
CBFb RUNX1 block: inhibitors of human CBF-beta and RUNX1 interaction. AlphaScreen CBFb-His/RUNX1-biotin binding, biochemical. Potency, µM (titrated, usually from 59.8 µM), for the others: top-dose activity, negative = inhibition, actives largely listed as inhibitors. 230,000 tested, under 10 active. AID 1477; note: % of control where 0% means no effect
Target sequence (Q01196 whole entry, looked up): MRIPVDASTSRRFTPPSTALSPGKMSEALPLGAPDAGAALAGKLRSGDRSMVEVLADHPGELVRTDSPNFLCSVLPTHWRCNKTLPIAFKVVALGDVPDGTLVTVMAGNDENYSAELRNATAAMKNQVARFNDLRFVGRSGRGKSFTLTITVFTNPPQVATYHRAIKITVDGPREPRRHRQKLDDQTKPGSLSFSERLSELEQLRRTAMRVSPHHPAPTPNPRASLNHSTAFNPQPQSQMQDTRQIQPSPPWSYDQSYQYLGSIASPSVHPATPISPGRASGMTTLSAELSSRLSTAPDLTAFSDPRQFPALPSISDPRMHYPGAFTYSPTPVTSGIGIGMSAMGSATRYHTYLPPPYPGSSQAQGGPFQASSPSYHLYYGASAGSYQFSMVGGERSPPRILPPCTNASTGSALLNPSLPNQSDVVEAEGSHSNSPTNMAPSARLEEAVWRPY
Target sequence (Q13951 whole entry, looked up): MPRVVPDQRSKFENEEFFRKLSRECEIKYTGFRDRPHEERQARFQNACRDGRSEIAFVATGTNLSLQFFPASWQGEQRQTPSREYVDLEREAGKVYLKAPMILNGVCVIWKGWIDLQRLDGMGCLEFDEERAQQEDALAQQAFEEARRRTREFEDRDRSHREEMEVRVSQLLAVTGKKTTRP
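Inhibition was taken as any reduction in AlphaScreen signal from the CBF-beta–RUNX1 pair (His and biotin tags, 30 nM each), measured after compound (15 min) and bead (90 min) incubations at room temperature.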
PTHR1 ag: PTHR1 (human) receptor agonism | 410,000 compounds, 0.075% hits | Potency, µM (doses to about 115 µM), inactives show at the top dose activation, most hits filed as activators | HEK293 GP2 PTHR1 cells, GloSensor cAMP luminescence, 1 h | AID 743266 | Q03431; note: potency is the fitted concentration of half-maximal effect; nearly all actives have a fitted effect of over 55% in size
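HEK-293-derived GP2 cells expressing PTHR1 and a GloSensor cAMP reporter, 3,000/well, plated overnight, given luciferin plus IBMX (each 0.5 mM as added) for 1 h at 37 °C, then compound for 1 h at 37 °C. Luminescence was read after 15 min at room temperature.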
DRD3 agonist: activates the human D3 dopamine receptor; 410,000 compounds, 0.58% hits; D3R DiscoveRx beta-arrestin cells, luminescence, 90 min; AID 652048; P35462; max activation, %; in the data active = max activation above about 30%; note: 0% is about no effect
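Agonist-mode cell screen: cells plated at 1500/well and incubated overnight at 37 °C, then exposed to library compounds for 90 min at 37 °C. Detection reagent was added for 30–60 min at room temperature, and luminescence was read.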
MBNL1-CUG inh: blocks human MBNL1 binding to CUG repeat RNA; AID 2675; 280,000 compounds, 0.036% hits; Potency, µM (titrated, usually from 57.5 µM), without a hit: at the top dose activity change, negative = inhibition, usual class: inhibitors; TR-FRET MBNL1-His/biotin-(CUG)12 binding, 665/545 ratio; Q9NR56; active = well fitted inhibition curve with a large enough effect in the signal ratio, with a control signal flat, not every such curve was filed as active; inconclusive = small, poorly fitted or top-dose-only effect, or effect the other way, or a change in a side signal; inactive = no such curve, though single readings can be large or run the other way; the % refers to the signal ratio; note: potency is the fitted concentration of half-maximal effect; % is set by controls: 0 for no effect and ±100 for the full control effect
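MBNL1-His + Biotin-(CUG)12, cpd titration 92 nM–58 uM; Tb anti-His Ab 0.055 ng/ul, SA-XL665 5 nM (final); 60 min RT; ratiometric 665/545 nm, Ex 340 nm; normalized to buffer and full-complex controls.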
* = called active by the depositor; i = inactive; ? = inconclusive; / = no result given; ! = a repeat was not active; [ ] = remark or other dose. Hits are enriched below; roughly 2.8% of the tested compounds scored in any of these assays. Unless noted, calls come from the whole dose curve; as a rule, active = well fitted curve in the direction sought with a large enough effect; inconclusive = small, poorly fitted or top-dose-only effect, or another doubt; inactive = no such curve, though single readings can be large; an effect the other way counts as inactive or inconclusive.

SMILES	Integrin act MD	D3 antag	CBFb RUNX1 block	PTHR1 ag	DRD3 agonist	MBNL1-CUG inh
Cc1cccc(NC(=S)NNC(=O)c2csc(C(C)C)c2)c1	13.5%[7.66 µM]	15.1	2.5%	-2.0%[57.5 µM]	-3.3	6.3%
OC(CNc1ccccc1)Cn1ccc2ccccc21 (stereo not drawn)	?	-14.4	-8.1%	-17.8%	-15.9	0.2%
CCCCCCCCCCCCCCCC(=O)OC(C)C	/	/	/	/	5.5	/
OC[C@@H](O)C(O)[C@H](O)CO	/	/	/	/	-11.5	/
Cc1sc2nc(CSCC(=O)NC3(C#N)CCCCC3)[nH]c(=O)c2c1C	2.0%	16.7	/	-20.2%	-4.2	/
Clc1ccc(COc2cccc(CNCc3ccncc3)c2)cc1	-28.8%	1.7	-2.2%	-37.0%	40.3*	-1.7%
COc1ccc(-c2cn(-c3ccc(C)cc3)c(S(=O)(=O)CC(=O)Nc3ccccc3)n2)cc1	/	/	/	-0.8%	-2.4	/
Fc1ccc(CN2CCCCCCC2)cc1F	14.8%	-65.0*	-11.4%	i	2.3	-5.3%
C=CCc1c(C)nc(-c2ccccc2)nc1N/N=C/c1ccncc1	19.4%	-15.2	8.2%	-20.7%	-6.8	21.6%
Cc1[nH]n(-c2ccccc2)c(=O)c1C(C[N+](=O)[O-])c1ccc(F)cc1 (stereo not drawn)	-41.2%	-4.0	12.2%	-12.0%	0.7	7.3%[11.5 µM]
COc1cccc(CNS(=O)(=O)c2ccccc2Br)c1OC	-7.9%	5.6	/	-11.9%	32.2*	/
Clc1ccc(OCCCCCN2CCCC2)c(Br)c1	-66.7%	-51.9*	-16.2%	i	-14.1	?
CC(C)Cn1c(=S)[nH]c2ccccc2c1=O	3.6%	3.6	12.6%	-54.7%	1.1	?
COc1ccc(OCC(=O)Nc2c(C(=O)N3CCN(c4ccccc4)CC3)oc3ccccc23)cc1	/	/	/	i	88.8*	/
CC[C@@H](C)[C@@H]1CN([C@@H](C)CN2CCC[C@H]2CN2C(N)=NC[C@@H]2Cc2ccccc2)C(=N)N1CCc1ccc(Cl)c(Cl)c1	18.3%	-66.2*	/	-18.1%	-47.6	/
COCCNC(=O)c1ccc2c3n(nc2c1)-c1ccc(C)cc1CO3	4.9%	24.6	16.1%	i	5.0	?
CCCCN(C(=O)C1CC(=O)N(c2ccc(CC)cc2)C1)c1c(N)n(CCC)c(=O)[nH]c1=O (stereo not drawn)	17.8%	5.4	/	i	-4.6	/
Cc1ccc(C)c(N2CCN(C(=O)CCc3nc(-c4ccccc4Cl)no3)CC2)c1	2.8%	104.8	/	i	50.0*	/
Cc1ccc(O)c(C(CC(=O)NCC2(c3ccccc3)CCCC2)c2ccccc2)c1 (stereo not drawn)	/	/	/	-95.5%	4.4	/
O=C(NC1CC2CCCC(C1)N2Cc1ccccc1)C1CCCCC1 (stereo not drawn)	?	-65.1*	1.8%	i	-5.1	-2.2%
CCCc1cc(C(=O)NNC(=S)NCC2CCCO2)cs1 (stereo not drawn)	-7.4%	6.8	0.5%	i	-13.2	-17.9%
COc1cc2[nH]c(=S)n(C3CC3)c(=O)c2cc1OC	-18.2%	-58.5*	11.7%	i	-12.0	2.3%
O=C(NCCc1ccc(O)c(O)c1)C1COc2ccccc2O1 (stereo not drawn)	19.5%	12.6	/	-11.9%	92.1*	0.8%
O=C(NCCCCCCCN1CCCCCCC1)C(C1CCCCC1)C1CCCCC1	-54.8%	-64.6*	/	-24.7%	-28.7	/
CCOC(=O)C1=CCC(c2cc3ccccc3[nH]2)NC1 (stereo not drawn)	/	-3.0	/	-10.7%	-16.4	/
SMILES	Integrin act MD	D3 antag	CBFb RUNX1 block	PTHR1 ag	DRD3 agonist	MBNL1-CUG inh
COC(=O)c1ccc(CN2CCc3ccccc32)cc1	0.9%	12.3	/	i	-4.0	12.6%
CC1Nc2ncnc(N3CCc4ccccc4C3)c2N(Cc2ccc(Cl)cc2)C1=O (stereo not drawn)	20.5%	0.0	/	20.3%	-17.7	/
O=C(NCCc1ccccc1)C(=O)NCC1OCCCN1S(=O)(=O)c1cccs1 (stereo not drawn)	-17.1%	-15.2	/	i	0.8	5.8%
COc1ccc(S(=O)(=O)N2CCOC2CNC(=O)C(=O)NCc2ccccn2)cc1OC (stereo not drawn)	-2.5%	12.9	/	-19.4%	3.1	/
CC(=O)Nc1c(S(=O)(=O)c2ccccc2)c2nc3ccccc3nc2n1Cc1ccccc1	-3.4%	58.9	0.3%	-7.0%[57.5 µM]	3.7	?
Cn1ncc2c(N3CCN(c4ccccc4F)CC3)ncnc21	2.7%	28.6	7.8%	-37.3%	30.3*!	-3.5%
Cc1cccc(Cn2cnc3c(nnn3Cc3ccccc3F)c2=O)c1	38.2%	3.0	1.5%	i	56.0*	-5.1%
Cc1ccc(Cl)cc1NC(=O)c1cc2ccccc2cc1O	-55.9%	27.0	9.6%	i	36.1*	10.1%
CCCCN1C(=O)C(=O)c2cc(Cl)ccc21	-42.9%	-119.6*	/	-16.5%	-10.9	/
O=C(CN1CCC2(CC1)OCCO2)c1ccc2cc[nH]c2c1	5.8%	-19.9	5.1%	-20.0%	-10.7	-4.7%
COc1ccc(C2NC(=O)C(C#N)=C(S)N2c2ccc(C)cc2)cc1OC (stereo not drawn)	-35.4%	0.7	16.7%	-27.3%	-3.6	-1.0%
Cc1ccc(NC(=O)CCN2CCC(Cc3ccccc3)CC2)cc1	-33.0%	-53.2*	/	i	-17.3	-5.6%
O=C(CN1CCOCC1)Nc1ccc(S(=O)(=O)NC2CCCCC2)cc1	-11.3%	14.7	7.6%	i	1.8	11.0%
COCC1CCN(Cc2c(C(=O)N3CCc4ccccc4C3)nc3ccc(Cl)cn23)C1 (stereo not drawn)	4.3%	-12.1	/	-20.3%	-10.8	8.5%
CCCC(=O)OCCNc1cc(SCc2ccco2)c2nonc2c1[N+](=O)[O-]	-9.2%	3.4	0.7%	-9.1%	-3.6	?
CC1Cc2ccccc2N1C(=O)CSc1nc2ccc(NC(=O)COc3ccccc3)cc2s1 (stereo not drawn)	/	/	/	-34.0%	5.4	/
O=C1NC(=O)[C@H]2[C@@H]1[C@@H]1C=C[C@H]2C1	/	/	/	/	3.3	/
CCOC(=O)C(=Cc1ccc(-n2cncn2)cc1)C(=O)OCC	-54.5%	-63.8*	7.0%	-28.5%	-17.2	2.1%
Fc1ccc(NC(=S)NNc2ncc(C(F)(F)F)cc2Cl)c(F)c1	-81.0%	-74.8*	-2.8%	-31.1%	5.2	5.4%
CCc1cccc(NS(=O)(=O)c2csc(C(N)=O)c2)c1	-0.7%	19.8	/	-31.9%	32.6*	2.6%
